Results filed as inconclusive are left out. Unmarked numbers belong to inactive results. Calls of active or inactive are those of the source. The call rests on the fitted dose curve.
Experiment: qHTS assay for small molecule disruptors of the mitochondrial membrane potential - cell viability (AID 720634); further: nearly all actives have a fitted effect of over 20% in size;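 on activity change, negative = cytotoxicity: human HepG2 liver cancer cells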
Conditions: HepG2 viability, ATP luminescence (CellTiter-Glo), 1 h; series mostly up to 83.2 µM; activity change, negative = cytotoxicity: at the top concentration
Text: U.S. Tox21 Program National Center for Advancing Translational Sciences [NCATS] NIH Chemical Genomics Center [NCGC] U.S. Environmental Protection Agency [EPA] National Institutes of Environmental Health Sciences [NIEHS] National Toxicology Program [NTP] U.S. Food and Drug Administration [FDA] Tox21 Assay Overview: Mitochondrial membrane potential (MMP), one of the parameters for mitochondrial function, is generated by mitochondrial electron transport chain that creates an electrochemical gradient by a series of redox reactions. This gradient drives the synthesis of ATP, a crucial molecule for various cellular processes. Measuring MMP in living cells is commonly used to assess the effect of chemicals on mitochondrial function; decreases in MMP can be detected using lipophilic cationic fluorescent dyes. […] The dye accumulates in the mitochondria of healthy cells as aggregates, with red fluorescence. The mitochondrial potential decreases and the dye could not accumulate in the mitochondria and remains in the cytoplasm in monomers, with green fluorescence. In addition to the mitochondrial potential assay, these cells were also used to test the cytotoxicity by determining the cell viability in the culture based on the quantitation of ATP present. The cytotoxicity was measured in the same assay well of MMP assay.
Tox21 Assay Protocol Summary: 2,000 HepG2 cells in 5 uL/well were dispensed into black, clear-bottom 1536-well plates using a Multidrop Combi (Thermo Scientific) dispenser. The assay plates were incubated for an overnight at 37 C to allow cells to attach to the wells, followed by the transfer of 23 nL compound or DMSO vehicle by a pin tool (Kalypsys). The plates were incubated for 1 hr at 37 C and 5% CO2, followed by the addition of 5 uL of 2X m-MPI dye into each well using Flying Reagent Dispenser (Aurora Discovery) and then CellTiter-Glo reagent was added at 4 uL/well and incubated 30 min at room temperature. Then luminescence intensity was quantified on a ViewLux CCD-based plate reader.
On the % scale 0 is the no-effect control and ±100 the full control effect; potency means the concentration at half of the fitted maximal effect.

Structure (SMILES)	activity change, negative = cytotoxicity	Potency
CCC(CC)C(=O)O	7.18%	
O=C(OC1C[C@H]2CC[C@@H](C1)[N+]21CCCC1)C(O)(c1ccccc1)c1ccccc1 (stereo not given in full)	6.05%	
CCCCCCOC(=O)c1ccccc1	10.9%	
NC(=O)c1ccccc1	3.28% [at 95.3 µM]	
FC(F)(Cl)C(F)(Cl)Cl	13.6%	
Clc1cc(Cl)c2c(c1)N=C1CCCCCN1C2	6.79%	
O=C(O)c1ccccc1-n1cc(C(=O)O)c(=O)c2cc(Nc3c(F)cc(F)cc3Cl)c(Cl)cc21	2.29%	
Cc1ccc2ccccc2c1[N+](=O)[O-]	-5.14%	
Cc1ccc(NC=O)c(C)c1	14.6%	
CC(O)CN (stereo not given)	-7.37%	
O=c1c2ccccc2oc2ccccc12	2.42%	
C=CC(=O)OCCCCCCCCCC	-8.47%	
C=C[Si](OCC)(OCC)OCC	9.1%	
CC(C(=O)O)c1ccc2c(c1)Cc1cccnc1O2 (stereo not given)	-2%	
COC(=O)Cc1cccc2ccccc12	-1.47%	
O=C(O)c1cc(C(=O)O)c(C(=O)O)cc1C(=O)O	16.8%	
CC(=O)Nc1ccn(C2COC(COC(=O)c3ccccc3)O2)c(=O)n1 (stereo not given)	9.25%	
N#Cc1ccc(CC(=O)c2cccc(C(F)(F)F)c2)cc1		48.6 µM (active)
CCCCCCCCCCCCN1CCOCC1	7.94%	
Cc1c(Cl)cccc1Nc1ccccc1C(=O)O	-14.7%	

Structure (SMILES)	activity change, negative = cytotoxicity	Potency
O=C(OCCCCCOC(=O)c1ccccc1)c1ccccc1	7.56%	
Cc1cccc(C)c1NC(=O)CN1CCCC1	7.74%	
CCCC(=O)OCCC(C)C	-2.07%	
Clc1ccccc1-c1nc(-c2ccncc2)no1	-16.2%	
Cc1c(N=C=O)cccc1N=C=O	10% [at 95.3 µM]	
O=C(OCCOCCOCCOC(=O)c1ccccc1)c1ccccc1	13%	
CCCCCCCCCCCCSC#N	-5%	
c1ccc(CN(Cc2ccccc2)Cc2ccccc2)cc1	-22%	
CCCCCCCCOCCCN	8.74%	
Nc1ncnc2c1ncn2[C@@H]1O[C@H](CO)[C@@H](O)[C@H]1O	28.1%	
CC(C)CCCCCOC(=O)CS	10%	
CC(C)NC(=O)c1ccccc1N	12.7%	
CC(=O)Oc1cccc2c1C(=O)c1c(OC(C)=O)cc(C(=O)O)cc1C2=O	-3.02%	
CCOc1cc(OCC)c(C(C)=O)cc1OCC	7.76%	
Nc1ccc(-c2ccc(F)cc2)cc1	14%	
CC(C)Cc1nccs1	4.94% [at 95.3 µM]	
CCCCCCCCCCCCSCCOCCO	1.63%	
COc1ccc(C(=O)c2ccc(C)cc2)c(O)c1		inactive
CC(=O)S[C@H](C(=O)N[C@H]1Cc2ccccc2[C@H]2CCC[C@@H](C(=O)O)N2C1=O)C(C)C	7.04%	
COc1cc(C)c(Cc2cnc(N)nc2N)cc1OC	-1.54%	
